Screens (PubChem BioAssay)
The list is not random: actives were taken first. Their share in the collection is about 12%.
BAZ2B block – qHTS Assay for Inhibitors of BAZ2B | Bromodomain adjacent to zinc finger domain protein 2B (Homo sapiens), Q9UIF8 | Potency, µM (series often up to 114 µM), for the others: at the highest dose activity change, negative = inhibition, most hits filed as inhibitors | AID 504333, 2011 | AlphaScreen BAZ2B-H3K14Ac peptide displacement | 360,000 compounds, 4.4% hits; note: % is set by controls: 0 for no effect and ±100 for the full control effect; nearly all actives have a fitted effect of over 60% in size
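Complex of BAZ2B and biotin-H3K14Ac (50 nM apiece) forms over 30 min at RT, then faces library compounds up to 110 uM for another 30 min; AlphaScreen beads added, 20 min dark incubation, luminescence read.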
PLK1 PBD inh – qHTS for Inhibitors of PLK1-PDB (polo-like kinase 1 - polo-box domain): Primary Screen; Potency, µM, for the others: max response, negative = inhibition, actives largely listed as inhibitors; Serine/threonine-protein kinase PLK1 (Homo sapiens), P53350; 360,000 compounds, 2.8% hits; Plk1 PBD binding of FITC phosphopeptide, fluorescence polarization; note: series mostly up to about 57 µM; % is set by controls: 0 for no effect and ±100 for the full control effect; nearly all actives have a fitted effect of over 65% in size
JMJD2A Tudor – qHTS Assay for Inhibitors of JMJD2A-Tudor Domain. AID 504339, 2011. Lysine-specific demethylase 4A (Homo sapiens), O75164. 390,000 compounds, 4.4% hits. AlphaScreen JMJD2A-Tudor / H3K4me3 peptide binding. Potency, µM (doses to about 114 µM), inactives show top-dose activity change, negative = inhibition, hits mostly inhibitors; note: % is set by controls: 0 for no effect and ±100 for the full control effect; nearly all actives have a fitted effect of over 50% in size
HP1b binding inh – HTS for Inhibitors of HP1-beta Chromodomain Interactions with Methylated Histone Tails; Chromobox protein homolog 1 (Homo sapiens), P83916; AlphaScreen HP1-beta / biotin-H3K9me3 peptide binding; Potency, µM (top dose mostly 114 µM), for the others: at the top dose activity change, negative = inhibition, usual class: inhibitors; AID 540317, 2011; 390,000 compounds, 0.56% hits; note: nearly all actives have a fitted effect of over 70% in size
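Compound inhibition of the preformed complex between 50 nM HP1-beta and 50 nM biotinylated H3K9me3 peptide was read by AlphaScreen. Buffer was PBS pH 7.4 with 0.01% Tween-20. Incubations ran 30 min at room temperature, with 10 ug/mL donor/acceptor beads.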
Sfp inh – qHTS Assay for Inhibitors of Bacillus subtilis Sfp phosphopantetheinyl transferase (PPTase); Biochemical Sfp PPTase activity, qHTS; Potency, µM, inactives show largest response in the series, negative = inhibition, actives largely listed as inhibitors; 310,000 compounds, 3.5% hits; AID 1490, 2009;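 note: the enzyme is Sfp with the accession as filed and its product quenches rhodamine fluorescence; 0% = enzyme reaction without inhibitor and -100% = no enzyme wells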
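Fluorescence-quenching assay: 15 nM Sfp-PPTase preincubated 15 min at room temperature with compound, then 5 uM rhodamine-CoA and 12.5 uM BHQ-2-labelled YbbR peptide added. Fluorescence (ex 525/em 598 nm) read at start and after 30 min; difference gives rate.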
G9a inh – qHTS Assay for Inhibitors of Histone Lysine Methyltransferase G9a; Histone-lysine N-methyltransferase EHMT2 (Homo sapiens), Q96KQ7; G9a H3K9 monomethylation, AlphaScreen, 2 h; Potency, µM (doses to about 102 µM), for inactives: top-dose activity, negative = inhibition, actives largely listed as inhibitors; 350,000 compounds, 8.8% hits; note: % is set by controls: 0 for no effect and ±100 for the full control effect; nearly all actives have a fitted effect of over 75% in size
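Enzyme 20 nM + cpd, 15 min RT; add b-H3K9 pep 500 nM / SAM 20 uM; 2 h RT; anti-H3K9me1 Ab 0.5 ug/mL + SA donor / anti-rabbit acceptor beads 20 ug/mL each, 10 min; AlphaScreen read.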
* = called active by the depositor; ? = inconclusive; . = not tested or not shown; [ ] = remark or other dose. Calls come from the whole dose curve; as a rule, active = well fitted curve in the direction sought with a large enough effect; inconclusive = small, poorly fitted or top-dose-only effect, or another doubt; inactive = no such curve, though single readings can be large; an effect the other way counts as inactive or inconclusive. Potency is the fitted concentration of half-maximal effect.

SMILES	BAZ2B block	PLK1 PBD inh	JMJD2A Tudor	HP1b binding inh	Sfp inh	G9a inh
Cc1ccccc1-n1c(SCC(=O)NC2CCS(=O)(=O)C2)nc2ccccc2c1=O (stereo not given)	7%	-2%	-8%	20%	.	50µM*
Cc1nnc(C)n1/N=C/c1cccnc1	0%	-1%	6%	42%	20%	1%[59 µM]
Cc1ccc(/C=c2\sc3nc(-c4ccccc4Br)nn3c2=O)o1	50µM*	-26%	50µM*	1%	?	3.5µM*
C#CCOc1ccc(-c2nnc(Nc3ccc(NC(C)=O)cc3)c3ccccc23)cc1	2%	.	-2%	26%	.	-2%[59 µM]
CCOC(=O)C1CCCN(Cc2sccc2C)C1 (stereo not given)	50µM*	-4%	2.8µM*	?	-27%	22µM*
O=C1CC(=C2c3ccccc3-c3ccccc32)C(=O)N1CCCCN1CCN(c2ccccc2)CC1	?	-9%	?	-7%	-1%	7.9µM*
CCCCn1nnnc1SCC(=O)c1cc(Cl)ccc1OC	18%	-8%	34%	63%	-18%	65%
O=C1N/C(=C/c2cccn2-c2ccccc2)C(=O)N1Cc1ccccc1F	-4%	-12%	-16%	14%	-3%	?
CCOC(=O)c1c(C)[nH]c(C)c1C(=O)COC(=O)c1ccc(OC)cc1	?	-15%	-18%[57.1 µM]	-3%	4%	40µM*
COc1ccccc1C1C=C(c2ccc(Cl)cc2)Nc2nc(-c3ccc(Cl)cc3)nn21 (stereo not given)	-29%	.	?	-23%	.	?
CC(C)NC(=O)N(C)C[C@H]1Oc2ccc(NS(=O)(=O)c3cn(C)cn3)cc2C(=O)N([C@H](C)CO)C[C@@H]1C	.	-15%	40µM*	-22%	.	.
Cc1ccc(-c2nc(CS(=O)CC(=O)N3CCN(c4cccc(Cl)c4)CC3)c(C)o2)cc1 (stereo not given)	25µM*	.	?	-16%	.	?
COCOc1ccc(/C=C/C(=O)c2c(OCOC)cc(OCOC)c(CC=C(C)C)c2O)cc1OCOC	.	2%	?	-18%	.	.
Cc1cc(C)c(S(C)(=O)=O)c(Oc2ccc(F)cc2)n1	-2%[57.1 µM]	-9%	-5%	19%	15%	36%
CC(C)c1cc2c(s1)c1cnn(Cc3ccccc3F)c(=O)c1n2C	.	.	-21%	.	.	.
COc1ccc(OC)c(C2/C(=C(/O)c3ccc(C)cc3)C(=O)C(=O)N2Cc2ccco2)c1 (stereo not given)	-38%	2%	-2%	23%	3%	?
O=S(=O)(Nc1nccs1)c1ccc(Br)cc1	-25%	?	-8%	-13%	27%	2%
COc1cccc(NC(=O)c2cc(-c3ccco3)nc3ccccc23)c1	.	-37%	?	-21%	.	.
Cn1cccc1/C=C1\SC(=S)N(NC(=O)c2ccccc2Cl)C1=O	?	38%	-13%	13%	2%	-17%[59 µM]
Cc1ccc(S(=O)(=O)N2CCN(C(=O)C(C)Cn3nc(C)c(C)c3C)CC2)cc1C (stereo not given)	0%	0%	-3%	21%	23%	50µM*
CC(NC(=O)CCCCCN1C(=O)c2ccccc2C1=O)c1ccc2c(c1)CCCC2 (stereo not given)	5%	-2%	-35%	10%	-18%	8.9µM*
CCC(C)NC(=O)CNC(=O)c1nn(-c2ccc(OC)cc2OC)c(=O)c2ccccc12 (stereo not given)	-5%	-4%	-15%	34%	6%	-28%[2.33 µM]
Cc1ccc(C(=O)CC2(O)C(=O)N(CCc3ccccc3)c3ccc(Br)cc32)o1 (stereo not given)	-14%	-22%	-35%	-1%	7.9µM*	?
COC(=O)C1=C(CCc2ccccc2)NC(=O)NC1c1ccc([N+](=O)[O-])cc1 (stereo not given)	.	0%	-20%	29%	.	.
CCOC(=O)c1cc2c(=O)n3ccccc3nc2n(Cc2ccco2)c1=NC(=O)c1ccccc1OC	-26%	-12%	?	7%	35µM*	-29%
SMILES	BAZ2B block	PLK1 PBD inh	JMJD2A Tudor	HP1b binding inh	Sfp inh	G9a inh
O=C(NNC(=S)Nc1ccccc1)c1ccccc1[N+](=O)[O-]	-14%	-12%	-20%	13%	14%	32µM*
CCN(CC)c1ccc(-c2n[nH]c(=S)n2-c2ccccc2C)cc1	?	-11%	-27%	0%	?	?
CCC1CCC2(CC1)NNC(=S)NN2	?	-20%	50µM*	-66%	56µM*	2µM*
COc1ccc(CNC(=O)CSC(=S)N2CCCC2)cc1	-4%	-15%	-6%	36%	.	3%
CCN(CC)CCN(C(=O)c1ccc2ccccc2c1)c1nc2ccc(OC)cc2s1	?	-2%	?	-10%[57 µM]	-27%	79µM*
Cc1ccc(CN(C(=O)COc2ccc(F)cc2)C2CCS(=O)(=O)C2)o1 (stereo not given)	-17%	.	-26%	22%	.	-5%[59 µM]
OCCOCCn1c(-c2ccccc2)nc(=S)c2c1CCCC2	6%	-37%	-10%	20%	?	50µM*
Cc1[nH]c(=O)[nH]c(=O)c1/C=N/NC(=O)[C@H](C)N	50µM*	-19%	56µM*	33%	50µM*	?
Cc1nn(-c2ccccc2)c(C)c1C=O	1%	-5%	-7%	9%	17%	41%[59 µM]
COc1ccccc1CN1C(=NC(=O)C2CCCCC2)SC2CS(=O)(=O)CC21 (stereo not given)	-11%[57.1 µM]	-7%	5%	41%	11%	22%
COc1ccc(-n2c(-c3ccccc3)nnc2-c2ccc(Cl)cc2)cc1	0%	-5%	-8%	10%	-2%	-30%
COc1ccc(N2CCN(CC(O)COc3ccc(C(C)(C)C)cc3)CC2)cc1 (stereo not given)	?	.	79µM*	-1%	.	?
O=C(CCc1c[nH]c2ccccc12)NCc1ccncc1	0%	-6%	-2%	11%	15%	50µM*
O=C(CSc1nnc(NC(=O)c2c(F)cccc2Cl)s1)Nc1ccccc1F	-4%	-12%	-8%	27%	13%	4%
